For 18 molecules, growth inhibition, inhibition and outcome results are on record in PubChem BioAssay.

Assay [1] can be described thus: antimalarial activity against Dd2 strain (AID 2302;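 active means growth inhibition above 50% at the single 2 µM test dose, taken to imply half-maximal potency below 2 µM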;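 further: 0% = DMSO untreated growth and 100% = chloroquine plus artemisinin killed control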). The note with it: P. falciparum Dd2 in RBCs, LDH growth readout, 72 h; at 2 µM; active compounds read high.
Assay [2] can be described thus: HepG2 cytotoxicity, primary screen, cytotoxicity control for P. falciparum antimalarial project, cell-based, ATP luminescence (AID 2303;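 active means inhibition above 50%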;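 further: 0% = DMSO wells and 100% = digitonin-killed cells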). The note with it: HepG2 viability, 24-48 h, at 10 µM, active compounds read high.
Assay [3] addresses L-lactate dehydrogenase (Plasmodium falciparum (isolate CDC / Honduras)) (UniProt Q27743). Kind of assay: PfLDH activity inhibition – cell lysate, 3D7 strain, counter-screen for P. falciparum growth inhibition project (AID 2304).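 Further: 0% = vehicle and 100% = reference inhibitor.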 As to conditions: P. falciparum 3D7 crude extract, LDH APAD/NBT absorbance; at 2 µM; active compounds read high. (A counterscreen serves to expose hits that act by an unwanted route or on another target.)

The nature of assay [4]: inhibition of 3D7 malaria parasite growth – strain 3D7 (AID 2306).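 Further: 0% = DMSO wells and 100% = chloroquine plus artemisinin control wells.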 As to conditions: P. falciparum 3D7 erythrocytic growth, LDH absorbance, 72 h; at 2 µM; active compounds read high.
The target in assay [5] is Calcium-dependent protein kinase 1 (Plasmodium falciparum (isolate 3D7)) (UniProt P62344). Kind of assay: PfCDPK1 kinase inhibitors, biochemical, TCAMS library (AID 1159585; cut-off not given, nearly all actives have IC50 up to about 0.98 µM;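 further: inhibitors leave more ATP so luminescence rises with inhibition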). The note with it: recombinant PfCDPK1, Kinase-Glo ATP depletion luminescence.
Assay [6] deals with Plasmodium falciparum protein kinase 6 (PK6, PF3D7_1337100) (UniProt Q8IDW1). Description: PfPK6 kinase inhibitors, biochemical, TCAMS library (AID 1159586). As to conditions: recombinant PfPK6, Kinase-Glo ATP depletion luminescence. (In general: Kinase-Glo measures the ATP left after a reaction by luminescence.)
Assay [7] has as its target Protein kinase 7 (PK7), Plasmodium falciparum 3D7 (PF3D7_0213400) (UniProt Q7YTF7). Description: inhibition of Plasmodium PK7 catalytic activity – biochemical, TCAMS antimalarial set, Kinase-Glo luminescence (AID 1159587). As to conditions: recombinant PfPK7, Kinase-Glo ATP depletion luminescence.
Assay [8] addresses Calcium-dependent protein kinase 4 (Plasmodium falciparum (isolate 3D7)) (UniProt Q8IBS5). Kind of assay: PfCDPK4 kinase inhibitors, biochemical, TCAMS library (AID 1159588; cut-off not given, nearly all actives have IC50 up to about 0.91 µM). The note with it: recombinant PfCDPK4, Kinase-Glo ATP depletion luminescence.

A number with no mark means an inactive call. For part of these data: Results with a measured potency or affinity are listed apart. Calls of active or inactive are those of the source. Unless noted, how the calls were made is not given here.

Plasmodium falciparum protein kinase 6 (PK6, PF3D7_1337100), sequence (Q8IDW1 1-305): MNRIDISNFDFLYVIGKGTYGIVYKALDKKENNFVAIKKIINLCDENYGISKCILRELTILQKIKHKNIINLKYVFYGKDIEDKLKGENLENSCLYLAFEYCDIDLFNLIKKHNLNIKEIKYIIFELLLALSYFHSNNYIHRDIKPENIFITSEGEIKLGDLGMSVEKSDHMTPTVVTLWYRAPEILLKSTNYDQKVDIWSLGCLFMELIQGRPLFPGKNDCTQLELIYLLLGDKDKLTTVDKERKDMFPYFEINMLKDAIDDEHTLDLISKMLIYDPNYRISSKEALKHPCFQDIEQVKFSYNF
Protein kinase 7 (PK7), Plasmodium falciparum 3D7 (PF3D7_0213400), sequence (Q7YTF7 1-343): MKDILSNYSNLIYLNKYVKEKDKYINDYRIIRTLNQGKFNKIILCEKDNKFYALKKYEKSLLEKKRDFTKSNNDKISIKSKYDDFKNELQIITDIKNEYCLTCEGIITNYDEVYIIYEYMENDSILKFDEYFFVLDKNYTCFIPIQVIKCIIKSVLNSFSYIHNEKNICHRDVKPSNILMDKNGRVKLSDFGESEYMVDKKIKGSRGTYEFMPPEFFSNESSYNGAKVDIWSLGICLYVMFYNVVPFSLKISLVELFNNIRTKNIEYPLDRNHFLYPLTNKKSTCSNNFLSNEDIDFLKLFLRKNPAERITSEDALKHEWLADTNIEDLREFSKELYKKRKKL
L-lactate dehydrogenase (Plasmodium falciparum (isolate CDC / Honduras)), sequence (Q27743 whole entry, looked up): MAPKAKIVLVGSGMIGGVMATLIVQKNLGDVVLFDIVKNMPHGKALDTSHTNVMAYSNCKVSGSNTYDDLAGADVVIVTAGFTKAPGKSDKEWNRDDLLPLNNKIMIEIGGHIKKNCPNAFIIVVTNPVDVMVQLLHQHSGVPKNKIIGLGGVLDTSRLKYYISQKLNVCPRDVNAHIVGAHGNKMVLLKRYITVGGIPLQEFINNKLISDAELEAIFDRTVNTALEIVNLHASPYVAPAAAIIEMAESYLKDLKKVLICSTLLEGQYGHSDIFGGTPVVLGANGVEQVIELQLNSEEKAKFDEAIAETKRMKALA
Calcium-dependent protein kinase 1 (Plasmodium falciparum (isolate 3D7)), sequence (P62344 whole entry, looked up): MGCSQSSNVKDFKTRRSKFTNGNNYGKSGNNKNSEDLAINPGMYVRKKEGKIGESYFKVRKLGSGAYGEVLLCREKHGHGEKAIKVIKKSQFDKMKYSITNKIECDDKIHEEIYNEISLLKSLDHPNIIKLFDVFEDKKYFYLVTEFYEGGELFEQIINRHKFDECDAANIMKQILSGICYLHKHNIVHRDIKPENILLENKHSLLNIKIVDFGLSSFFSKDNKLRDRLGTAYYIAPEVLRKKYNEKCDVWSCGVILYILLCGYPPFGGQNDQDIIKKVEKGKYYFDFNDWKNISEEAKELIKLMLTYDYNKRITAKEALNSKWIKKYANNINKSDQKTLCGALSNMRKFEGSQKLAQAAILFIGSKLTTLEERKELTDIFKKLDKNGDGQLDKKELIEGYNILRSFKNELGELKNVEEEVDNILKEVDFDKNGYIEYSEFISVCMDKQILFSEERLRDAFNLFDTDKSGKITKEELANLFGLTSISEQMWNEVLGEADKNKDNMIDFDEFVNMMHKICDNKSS
Calcium-dependent protein kinase 4 (Plasmodium falciparum (isolate 3D7)), sequence (Q8IBS5 whole entry, looked up): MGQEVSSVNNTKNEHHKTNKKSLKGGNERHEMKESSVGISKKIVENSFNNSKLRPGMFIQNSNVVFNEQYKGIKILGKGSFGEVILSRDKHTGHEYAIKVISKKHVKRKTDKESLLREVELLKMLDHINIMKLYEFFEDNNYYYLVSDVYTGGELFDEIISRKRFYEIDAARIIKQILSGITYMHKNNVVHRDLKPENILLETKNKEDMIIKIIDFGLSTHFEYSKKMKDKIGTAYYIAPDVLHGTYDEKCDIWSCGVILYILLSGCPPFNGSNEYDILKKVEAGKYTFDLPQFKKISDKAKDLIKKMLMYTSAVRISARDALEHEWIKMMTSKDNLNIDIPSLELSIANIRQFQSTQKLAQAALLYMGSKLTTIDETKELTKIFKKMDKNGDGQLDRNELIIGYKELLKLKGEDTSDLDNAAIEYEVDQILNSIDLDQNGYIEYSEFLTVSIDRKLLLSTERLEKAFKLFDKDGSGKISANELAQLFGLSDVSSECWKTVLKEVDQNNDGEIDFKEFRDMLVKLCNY

By inhibition is commonly meant the relative decrease from the control value, in per cent. For `CN(C)CCCN(C)c1cccc2c1nc(-c1cccnc1)n2CCNCc1ccccc1`, the values for the growth inhibition in assay [1] and in assay [4] were 88% (active) and 89% (active), respectively. For the same molecule, the inhibition in assay [2] and in assay [3] was 4% in each case. For the same molecule, the outcome in assay [5], in assay [6], in assay [7] and in assay [8] was inactive.

For the molecule `CCc1ccc(-c2nc3cc(NC(=O)c4ccc([N+](=O)[O-])o4)ccc3o2)cc1`, the growth inhibition is 80% (active) in assay [1] and 97% (active) in assay [4]. Moreover, the inhibition is 4% in assay [2] and 3% in assay [3]. Moreover, the outcome in assay [5], in assay [6], in assay [7] and in assay [8] was inactive.

Regarding `Cc1nc(N)nc(N)c1-c1cccc(Cl)c1`, the growth inhibition in assay [1] was -1%; in assay [4] it was 88% (active). Moreover, the inhibition is 60% (active) in assay [2] and 2% in assay [3]. For the same molecule, the result in assay [5], in assay [6], in assay [7] and in assay [8] was inactive.

As to `CC(CN(C)C)C(=O)Nc1ccc(-c2ccc(-c3nc4ccccc4[nH]3)s2)cc1` (centres undefined), the growth inhibition in assay [1] was 86% (active); in assay [4], 100% (active). Moreover, the inhibition in assay [2] was 14%; in assay [3], 5%. Moreover, the outcome in assay [5], in assay [6], in assay [7] and in assay [8] was inactive.

`O=C(Nc1cccc(-c2csc(-c3nc4ccccc4[nH]3)c2)c1)c1cc(=O)c2ccccc2[nH]1`: the growth inhibition in assay [1] is 39%; in assay [4], 98% (active). Further, the results for the inhibition in assay [2] and in assay [3] were 41% and -2%, respectively. In addition, the outcome in assay [5], in assay [6], in assay [7] and in assay [8] was inactive.

On to `CC(C)(C)c1ccc(CN2CCCCC(NC(=O)c3cc(-c4cccc(Cl)c4)cs3)C2)cc1` (centres undefined), for which the growth inhibition in assay [1] is 60% (active); in assay [4], 96% (active). The values for the inhibition in assay [2] and in assay [3] were 11% and 1%, respectively. For the same molecule, the result in assay [5], in assay [6], in assay [7] and in assay [8] was inactive.

Take `CC(C)(C)S[C@H]1S[C@H](SC(C)(C)C)[C@@H](OC(=O)c2ccccc2)C(OC(=O)c2ccccc2)[C@H]1OC(=O)c1ccccc1` (some centres undefined): the growth inhibition is 45% in assay [1] and 95% (active) in assay [4]. The inhibition is -2% in assay [2] and 5% in assay [3]. For the same molecule, the outcome in assay [5], in assay [6], in assay [7] and in assay [8] was inactive.

For `CN1CCCN(c2ccnc3cc4c(cc23)N(C(=O)c2ccc(Cl)cc2)CC4)CC1`, the growth inhibition in assay [1] was 0%; in assay [4], 100% (active). For the same molecule, the values for the inhibition in assay [2] and in assay [3] were 0% and 4%, respectively. Further, the outcome in assay [5], in assay [6], in assay [7] and in assay [8] was inactive.

Regarding `Cc1ccc(Oc2c(-c3ccccc3CN3CCCC3CN(C)C)cnn(C)c2=O)cn1` (centres undefined), the growth inhibition is 9% in assay [1] and 88% (active) in assay [4]. Besides, the inhibition in assay [2] was -1%; in assay [3], -4%. Also, the outcome in assay [5], in assay [6], in assay [7] and in assay [8] was inactive.

Consider `Brc1cc(CNCCCNc2nc3ccccc3[nH]2)sc1Br`, for which the values for the growth inhibition in assay [1] and in assay [4] were 21% and 100% (active), respectively. The inhibition in assay [2] was 10%; in assay [3], 8%. Besides, the outcome in assay [5], in assay [6], in assay [7] and in assay [8] was inactive.

As for `COc1ccccc1OCCN(CC(O)COc1cccc2[nH]c3ccccc3c12)CC(O)COc1cccc2[nH]c3ccccc3c12` (centres undefined), the growth inhibition was 96% (active) in assay [1] and 97% (active) in assay [4]. In addition, the results for the inhibition in assay [2] and in assay [3] were 16% and -8%, respectively. The outcome in assay [5], in assay [6], in assay [7] and in assay [8] was inactive.

For `O=C(Nc1ccc(Br)cc1)Nc1ccc(Cn2ncc(N3CCCNCC3)c(Cl)c2=O)cc1`, the figures for the growth inhibition in assay [1] and in assay [4] were 15% and 87% (active), respectively. The inhibition in assay [2] was -7%; in assay [3], -1%. Also, the outcome in assay [5], in assay [6], in assay [7] and in assay [8] was inactive.

With `COc1c(C2CCN(CCCCNC(=O)c3ccc(-c4ccc(C#N)cc4)cc3)CC2)cc(Cl)c2c1CCCC2`, the values for the growth inhibition in assay [1] and in assay [4] were 59% (active) and 93% (active), respectively. The inhibition is 45% in assay [2] and 0% in assay [3]. Further, the result in assay [5], in assay [6], in assay [7] and in assay [8] was inactive.

Regarding `OC1CCN(c2cc(-c3ccccn3)nc(-c3ccccn3)n2)CC1`, the growth inhibition in assay [1] was 97% (active); in assay [4] it was 83% (active). The values for the inhibition in assay [2] and in assay [3] were 43% and -2%, respectively. Moreover, the result in assay [5], in assay [6], in assay [7] and in assay [8] was inactive.

Take `O=C(C=Cc1ccc(Cl)c(Cl)c1)NCCCCCN1CCCC(CCCNS(=O)(=O)c2cccc(C(F)(F)F)c2)C1` (centres undefined): the values for the growth inhibition in assay [1] and in assay [4] were 33% and 94% (active), respectively. In addition, the inhibition is 81% (active) in assay [2] and -3% in assay [3]. Moreover, the result in assay [5], in assay [6], in assay [7] and in assay [8] was inactive.

As to `COc1ccc2nc(C)cc(Nc3ccc(Oc4ccc(Cl)c5ccccc45)c(Cl)c3)c2c1`, the growth inhibition in assay [1] and in assay [4] was 100% (active) in each case. The inhibition in assay [2] is 83% (active); in assay [3] it was -2%. Moreover, the result in assay [5], in assay [6], in assay [7] and in assay [8] was inactive.

`c1cc(CNCC2CCCO2)cc(-c2csc(-c3nc4ccccc4[nH]3)c2)c1` (centres undefined): the growth inhibition in assay [1] was 6%; in assay [4] it was 91% (active). Besides, the inhibition in assay [2] was 5%; in assay [3] it was 2%. Moreover, the result in assay [5], in assay [6], in assay [7] and in assay [8] was inactive.

As for `Cc1ccc2cc(NC(=O)c3cccc(C(=O)Nc4ccc5nc(C)ccc5c4)n3)ccc2n1`, the growth inhibition was 23% in assay [1] and 92% (active) in assay [4]. Also, the inhibition in assay [2] is 21%; in assay [3] it was 4%. In addition, the result in assay [5], in assay [6], in assay [7] and in assay [8] was inactive.
